From PubChem BioAssay
The list is not random: actives were taken first. Their share in the collection is about 1.9%.
BaF3 tox – counter-screen for JAK2V617F inhibitors: parental Ba/F3 viability inhibitors; CellTiter-Glo ATP luminescence; inhibition, % at 5.6 µM; 1.1% of 220,000 active; AID 1486;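 active = inhibition above a per-campaign cutoff, the mean inhibition of all tested compounds plus 3 SD, cut at about 27% in these data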
Ba/F3 V617F tox – loss of viability in JAK2V617F-driven Ba/F3 cells. Ba/F3 EpoR-JAK2V617F viability, ATP luminescence. inhibition, % at 5.6 µM. 1.1% of 220,000 active. AID 1446;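 active = inhibition above the campaign mean plus 3 SD over all tested compounds, cut at about 24% in these data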;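 also: cytokine-independent growth of Ba/F3 cells driven by EpoR plus mutant JAK2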
IEC-6 cytotox – IEC-6 cytotoxicity, counter-screen for KLF5 inhibitors; luminescence viability; inhibition, % at 5 µM; 0.78% of 290,000 active; in the data active = inhibition above about 22%
KLF5 inhibitor – inhibitors of KLF5 expression. inhibition, % at 5 µM. DLD-1 KLF5 promoter-luciferase reporter, luminescence. 0.23% of 290,000 active;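 active = inhibition above a per-plate limit of that plate's mean compound inhibition plus 3 SD, cut at about 60% in these data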;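 also: higher means less KLF5 promoter-driven luciferase light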
APP transl inh – APP translation inhibition; SH-SY5Y APP 5'UTR-luciferase reporter, luminescence; inhibition, % at 2 µM; 0.82% of 190,000 active;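 active = inhibition above a set limit, derived from the sample mean plus 3 SD, cut at about 45% in these data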
Large screens that a line does not name were inactive.

Cc1ccc(-c2c[n+](CC(=O)c3cccs3)c3n2CCC3)cc1	BaF3 tox 62, Ba/F3 V617F tox 33 (no result: APP transl inh)
COc1ccc(-c2c[n+]3c(n2-c2ccccc2)SCC3)cc1	BaF3 tox 61, Ba/F3 V617F tox 73 (no result: APP transl inh)
CS(=O)(=O)N1CCN(C(=O)Cc2ccccc2Cl)CC1	none
Brc1ccc(-c2c[n+]3c(n2-c2ccccc2)SCC3)cc1	BaF3 tox 59, Ba/F3 V617F tox 64 (no result: APP transl inh)
Fc1ccc(-n2cc(-c3ccccc3)[n+]3c2SCC3)cc1	BaF3 tox 79, Ba/F3 V617F tox 49
Fc1ccc(C(CCNCc2ccccn2)c2ccc(Cl)cc2)cc1 (stereo unspecified)	none (no result: BaF3 tox, Ba/F3 V617F tox, APP transl inh)
CN(C)c1ccc(/C=C/c2ccc3ccccc3n2)cc1	KLF5 inhibitor 105 (no result: APP transl inh)
COc1cc(C2C(C#N)=C(N)Oc3cc(N)ccc32)cc(OC)c1OC (stereo unspecified)	APP transl inh 95.3
FC(F)Oc1ccc(-c2c[n+]3c(n2-c2ccccc2)CCCCC3)cc1	BaF3 tox 60, Ba/F3 V617F tox 64 (no result: APP transl inh)
CNC(=S)NNC(=O)c1sccc1OCc1ccc(Cl)cc1Cl	none
COc1cc(OC)nc(NC(=S)NC(=O)c2ccccc2)n1	none
Cc1csc(NC(=O)CSc2nccn2C)n1	none (no result: BaF3 tox, Ba/F3 V617F tox, APP transl inh)
O=C(c1ccc2c(c1)OCO2)N1CCCC(c2ccccc2)C1 (stereo unspecified)	BaF3 tox 32.6
C=C(C)COc1ccc(-c2n[nH]c(C)c2Oc2ccccc2OC)c(O)c1	none
CCOCCCNC(=S)N1CCC(NC(=O)C23CC4CC(CC(C4)C2)C3)CC1	none
CCC1=Nc2cc(C(=O)NCc3ccco3)ccc2Sc2ccc(Cl)cc21	BaF3 tox 73, IEC-6 cytotox 22, APP transl inh 95
O=C(COC(=O)c1cccnc1)Nc1ccc2c(c1)OCO2	none
CCOC(=O)c1c(C)[nH]c(C(=O)COC(=O)/C=C/c2ccc(OC(F)F)cc2)c1C	BaF3 tox 65.5
Cc1cc(C(=O)CSc2nc3ccccc3c(=O)[nH]2)c(C)n1CC1CCCO1 (stereo unspecified)	BaF3 tox 40, Ba/F3 V617F tox 35
Cc1nc(NCc2ccco2)[nH]c(=O)c1CCC(C)C	none
O=C(Cc1cccs1)N1CCN(c2ccc([N+](=O)[O-])cc2)CC1	none
CCOc1ccc(Br)cc1CC(=O)O	none
CCOC(=O)N1CCC(NC(=O)C2CCN(S(=O)(=O)c3ccc4c(c3)oc(=O)n4C)CC2)CC1	none
O=C(CCNC(=O)Cn1ccc2ccccc2c1=O)NCC1CCCC1c1ccccc1 (stereo unspecified)	none
COc1cccc(C(=O)N/N=C(/c2ccccc2)c2ccccn2)c1	BaF3 tox 97, Ba/F3 V617F tox 101
Cc1cccc(N2CCN(C(=O)C3CCN(c4nnc(-n5cccc5)s4)CC3)CC2C)c1 (stereo unspecified)	BaF3 tox 45.0
CN(C)CC(C(=O)c1ccccc1)c1ccccc1 (stereo unspecified)	APP transl inh 94
CC(=O)NC(c1ccco1)c1ccc2cccnc2c1O (stereo unspecified)	APP transl inh 55
Nn1cnnc1N/N=C/c1ccc(F)cc1	none (no result: BaF3 tox, Ba/F3 V617F tox, APP transl inh)
CCCCCCCCn1cnc2c(N)c(C)c(C)cc21	BaF3 tox 60, Ba/F3 V617F tox 76
O=c1c(/C=N/Nc2ccccc2)c(Sc2nnnn2-c2ccccc2)nc2ccccn12	APP transl inh 74.9
C=CCN(C(=O)Nc1ccc(F)cc1)C1CC(=O)N(c2ccc(OC)cc2)C1=O (stereo unspecified)	none
CSCCOC(=O)C1=C(C)NC(=O)NC1c1ccc2c(c1)OCO2 (stereo unspecified)	none (no result: BaF3 tox, Ba/F3 V617F tox, APP transl inh)
COc1ccc(-n2c(-c3ccc(Br)cc3)c[n+]3c2CCc2ccccc2-3)cc1	BaF3 tox 77.8, Ba/F3 V617F tox 87.7
CCC(C)OC(=O)C[N+](C)(C)CCOC1CC2CCC1(C)C2(C)C (stereo unspecified)	BaF3 tox 74, Ba/F3 V617F tox 82
COc1ccc(/C=N/Nc2nc3ccccc3[nH]2)cc1OC	none
NC(=O)c1ccccc1NC(=O)CCc1ccccc1	none
COc1cccc(C2=NN(C(=O)c3ccco3)C(c3ccco3)C2)c1 (stereo unspecified)	none (no result: BaF3 tox, Ba/F3 V617F tox, APP transl inh)
Cc1ccc(OCC(=O)Nc2ccc(NC(=O)c3ccccc3)c(C)c2)cc1	none (no result: BaF3 tox, Ba/F3 V617F tox, APP transl inh)
O=C(c1ccccc1)c1cc([N+](=O)[O-])ccc1N1CCCC1	none
NC(=NCc1ccco1)NC(=O)c1ccc(Cl)cc1	none (no result: BaF3 tox, Ba/F3 V617F tox, APP transl inh)
COc1ccc(N(CC(=O)NC2CCCC2)C(=O)Cn2nnc(-c3ccc(OC)c(OC)c3)n2)c(OC)c1	none (no result: BaF3 tox, Ba/F3 V617F tox, APP transl inh)
CCOc1cc(C(=O)N/N=C\c2cn(CC)nc2C)cc(OCC)c1OCC	none
Cc1ccc2[nH]c(=O)c(C3C(C#N)=C(N)Oc4c3ccc3cccnc43)cc2c1 (stereo unspecified)	none
Cn1cc(/C=N/n2cnc3scc(-c4ccc(Cl)cc4)c3c2=O)c2ccccc21	IEC-6 cytotox 22, APP transl inh 90
